In PubChem BioAssay AID372 (MTDP, 2006):
The whole screen tested about 100,000 compounds, of which about 770 (0.77%) were called active. This is one part of a sample in which actives are shown more often than they occur. Unmarked numbers belong to inactive results. No stated cut-off is given here; in the data, active means inhibition above about 50%; inactive means the rest.

Target: Gag-Pol polyprotein (Human immunodeficiency virus type 1 group M subtype B (isolate HXB2)) (UniProt P04585)
Assay: RNase H inhibition, HIV 1 Gag Pol polyprotein, FRET biochemical assay, screening (AID 372)
Details: HIV-1 RT RNase H, FRET RNA/DNA substrate fluorescence; at 10 µM; hits give high values

Row | SMILES | inhibition
1 | CCc1ccc(-c2nc3cc(NC(=O)c4ccc(C)c([N+](=O)[O-])c4)ccc3o2)cc1 | 35%
2 | CCOC(=O)c1c[nH]c2ccc(Cl)cc2c1=O | 14%
3 | Cc1ccc2nc(-c3ccc(C)c(NC(=S)NC(=O)c4cccc(F)c4)c3)oc2c1 | 52% (active)
4 | COc1ccc(C)cc1NC(=O)C(=O)NCc1ccncc1 | 55% (active)
5 | N#Cc1ccccc1COc1ccc(C=C2C(=O)NC(=S)NC2=O)cc1Br | 46%
6 | COc1ccc(/C=C2/SC(=O)N(CNc3ccc(I)cc3)C2=O)cc1 | 6%
7 | Cc1ccc(-n2c(C)cc(/C=C3/SC(=S)NC3=O)c2C)cc1 | 5%
8 | O=C(N/N=C/c1ccc(O)c(O)c1O)c1ccc(Cl)cc1Cl | 61% (active)
9 | Cc1cc(C)n(C(=O)C(C)N2C(=O)c3ccccc3C2=O)n1 (stereo not drawn) | 43%
10 | O=C(Nc1ccc2oc(-c3cccc(Cl)c3)nc2c1)c1ccc2c(c1)OCCO2 | 37%
11 | O=C(CCc1ccccc1)Nc1cc(C(=O)O)cc(C(=O)O)c1 | 36%
12 | N#C/C(=C/c1ccc(O)cc1)C(=O)Nc1ccc(O)cc1 | 8%
13 | CCN(CC)S(=O)(=O)c1ccc(Cl)c(C(=O)Nc2ccc(OC)cc2)c1 | 0%
14 | COc1ccc(CCN(C)C2CC(=O)N(c3ccc(F)cc3)C2=O)cc1OC (stereo not drawn) | 0%
15 | S=C(NCCc1ccccn1)Nc1ccc(Cl)c(Cl)c1 | 59% (active)
16 | COc1ccc(C(=O)Nc2sc3c(c2C(N)=O)CCCCCC3)cc1OC | 0%
17 | CCOc1ccc(NC(=S)NC(=O)c2ccccc2)c([N+](=O)[O-])c1 | 11%
18 | O=C(N/N=C/c1cccc(O)c1O)c1ccccc1 | 31%
19 | CCOc1ccc(N2C(=O)CSC2=S)cc1 | 0%
20 | COc1cc(C=O)ccc1OCCOc1cccc(C)c1C | 12%
21 | CCOc1ccccc1N1COc2ccc3ccccc3c2C1 | 14%
22 | CCOc1ccc(N(CC(=O)N2CCC(C)CC2)S(=O)(=O)c2ccccc2)cc1 | 8%
23 | CN1C(=O)NC(=O)/C(=C/c2ccc(-c3cc([N+](=O)[O-])ccc3Cl)o2)C1=O | 20%
24 | COC(=O)C1=C(C)N(Cc2ccccc2)C(=O)/C1=C\c1ccccc1Cl | 51% (active)

Row | SMILES | inhibition
25 | O=C(Nc1nnc(-c2ccc3c(c2)OCO3)s1)c1sc2ccccc2c1Cl | 5%
26 | CCOc1cc(C(=O)Nc2ccc3c(c2)C(=O)c2ccccc2C3=O)cc(OCC)c1OCC | 0%
27 | Cc1cccc(OCC(=O)Nc2cccc(-c3nc4ccccc4s3)c2)c1 | 9%
28 | O=C(NNc1ccc([N+](=O)[O-])cc1)c1ccc([N+](=O)[O-])cc1 | 5%
29 | O=C(N/N=C/c1ccccc1Cl)c1ccc(C(=O)N/N=C/c2ccccc2Cl)cc1 | 0%
30 | Cc1cc(C)cc(NC(=O)Cc2ccccc2)c1 | 3%
31 | N#C/C(=C\c1ccc(-c2ccc([N+](=O)[O-])cc2Br)o1)C(N)=O | 22%
32 | Cc1ccc2oc(-c3ccc(NC(=O)c4cccnc4)cc3O)nc2c1 | 21%
33 | CSc1nc(SC)c2c3c(sc2n1)CN(C)CC3 | 0%
34 | COc1cc(/C=N/N2C(=O)C3C4C=CC(C4)C3C2=O)cc(I)c1O (stereo not drawn) | 56% (active)
35 | COc1ccc(CNC(=O)C(=O)Nc2ccc(OC)cc2)cc1 | 0%
36 | O=C(CCSc1nc2ccccc2s1)Nc1ccccc1C(F)(F)F | 13%
37 | c1ccc(-c2ccc(Oc3cc(-n4cccn4)ncn3)cc2)cc1 | 11%
38 | Cc1cc(C)c2oc(-c3ccc(NC(=O)c4cccnc4)cc3O)nc2c1 | 52% (active)
39 | COc1ccc(/C=N/NC(=O)c2cc(-c3ccc(Cl)cc3)n[nH]2)cc1 | 14%
40 | CCCCOC(C)n1cc(Cl)c(=O)[nH]c1=O (stereo not drawn) | 3%
41 | Oc1ccc(C=Nc2ccc(O)cc2)cc1 | 4%
42 | O=C1OC(/C=C/c2ccccc2)=NC/1=C/c1ccc(-c2ccc3c(c2)C(=O)NC3=O)o1 | 33%
43 | CC(=O)N(C1=C(N(C)C)C(=O)c2ccccc2C1=O)c1ccc(Br)cc1 | 1%
44 | CCN(CC)C(=O)c1sc(NC(=O)/C=C/C(=O)O)c(C(=O)OC)c1C | 70% (active)
45 | S=c1[nH]c2ccccc2n1CCOc1ccc(Cl)cc1 | 39%
46 | Cc1cc(C)cc(OCC(=O)Nc2cccc(-c3nc4ccccc4s3)c2)c1 | 53% (active)
47 | CC1=C(C#N)C(c2ccccc2C(F)(F)F)C2=C(CCCC2=O)N1 (stereo not drawn) | 12%
48 | O=C(NC(=S)Nc1ccc(S(=O)(=O)Nc2nccs2)cc1)c1sc2ccccc2c1Cl | 70% (active)

Row | SMILES | inhibition
49 | Oc1ccc(C=Nc2ccc(N=Cc3ccc(O)cc3)cc2)cc1 | 15%
50 | CCCC(=O)Nc1ccc(NC(=O)c2ccc(-c3ccc([N+](=O)[O-])cc3OC)o2)cc1 | 56% (active)
51 | COc1ccc(C(=O)c2ccc(Cl)cc2Cl)cc1 | 15%
52 | COc1ccc(-c2nc3cc(NC(=S)NC(=O)c4ccccc4C)ccc3o2)cc1 | 7%
53 | CCOC(=O)C1=C(C)N(c2ccccc2)C(=O)C1 | 10%
54 | Cc1nc2ccccc2n1C(=O)c1ccc([N+](=O)[O-])cc1 | 0%
55 | COc1ccc(-n2cccc2/C=C2\C(=O)NC(=S)N(c3ccc(Br)cc3)C2=O)cc1 | 32%
56 | COc1cccc(/C=C/c2nc3ccccc3c(=O)n2-c2cccc([N+](=O)[O-])c2)c1O | 27%
57 | O=C(Oc1ccc([N+](=O)[O-])cc1)c1ccc(Cl)c(S(=O)(=O)N2CCOCC2)c1 | 0%
58 | CCN1CCN(CC(=O)N/N=C/c2ccccc2)CC1 | 8%
59 | O=C(CSc1nc2ccccc2s1)Nc1ccc(F)c([N+](=O)[O-])c1 | 2%
60 | CCc1c(C)c(C#N)c2nc3ccccc3n2c1Nc1ccc(N(CC)CC)cc1 | 30%
61 | CCN(CC)C(=O)c1sc(NC(=O)c2cc(OC)cc(OC)c2)c(C(=O)OC)c1C | 10%
62 | CC(C)NC(=O)C12CC3(C)CC(C)(CC(C)(C3)C1)C2 | 0%
63 | O=C(Nc1ccc(F)cc1)Nc1nnc(CSCc2ccccc2Cl)s1 | 23%
64 | O=C(O)c1ccccc1C(=O)Nc1ncc(S(=O)(=O)c2ccc([N+](=O)[O-])cc2)s1 | 10%
65 | COc1ccc(C(=O)N/C(=C\c2cc(OC)c(OC)cc2[N+](=O)[O-])C(=O)Nc2ccc(C)cc2C)cc1 | 18%
66 | COc1ccccc1OCCOc1ccc(C=NNC(=S)Nc2ccccc2)cc1OC | 5%
67 | Oc1c(Cl)cc(Cl)cc1/C=N/N=C/c1cc(Cl)cc(Cl)c1O | 15%
68 | COCCCNC(=O)CN(c1ccc(Cl)cc1)S(=O)(=O)c1ccccc1 | 0%
69 | Cn1c(=O)c(Sc2ccccc2)c(Sc2ccccc2)c2ccccc21 | 43%
70 | COc1ccc(N2C(=O)/C(=C\c3c(OC)cc(OC)cc3OC)C(=O)NC2=S)cc1 | 1%
71 | Cc1c(Cl)c(=O)oc2cc(OCc3ccc(Cl)cc3)ccc12 | 3%
72 | Cc1ccc(C(=O)c2cccc(C(=O)c3ccc(C)c(C)c3)c2)cc1C | 8%

Row | SMILES | inhibition
73 | COc1cc(/C=C/C(=O)c2c(-c3ccccc3)c3cc(Cl)ccc3[nH]c2=O)cc(OC)c1OC | 3%
74 | O=[N+]([O-])c1ccc(OCCCCN2CCOCC2)cc1 | 9%
75 | O=C1CC(SC(=NCc2ccc3c(c2)OCO3)Nc2ccccc2)C(=O)N1 (stereo not drawn) | 0%
76 | O=C(COc1ccc(Cl)cc1Cl)Nc1ccc(-c2ccccc2)cc1 | 7%
77 | Cc1ccc(OCCOc2cccc(/C=C3\SC(=S)NC3=O)c2)c(C)c1 | 40%
78 | COc1cc2ccccc2cc1C(=O)Nc1sc2c(c1C(N)=O)CCCC2 | 59% (active)
79 | Cc1ccc2nc(-c3ccc(NC(=O)/C=C/c4ccc(Cl)cc4)cc3)oc2c1 | 48%
80 | CCOc1ccc(C(=O)Nc2ccc(-c3nc4ccc(C)cc4o3)cc2)cc1Cl | 59% (active)
81 | COc1ccccc1C/C(N)=N/OC(=O)Cc1ccc(Cl)cc1 | 22%
82 | S=C(NCc1ccccc1)N/N=C/c1ccco1 | 22%
83 | Cc1ccc(C(=O)COC(=O)c2cccc(N3C(=O)C4C5C=CC(C6CC56)C4C3=O)c2)cc1 (stereo not drawn) | 9%
84 | O=C(O)/C=C\C(=O)Nc1ccc(N2CCOCC2)c(C(=O)O)c1 | 5%
85 | CCOC(=O)c1ccc2[nH]c(C)c(C/C=C(/C)Cl)c(=O)c2c1 | 0%
86 | OC(COc1ccccc1Cl)Cn1cnc2ccccc21 (stereo not drawn) | 5%
87 | COc1cc(NC(=O)c2cccc(Cl)c2)ccc1NC(=O)c1cc2ccccc2o1 | 34%
88 | COc1cc(NC(=S)NC(=O)c2ccc(C)c(C)c2)ccc1NC(=O)c1cc2ccccc2o1 | 15%
89 | COc1ccc(C(=O)N2CCN(S(=O)(=O)c3ccccc3)CC2)cc1 | 21%
90 | CCOc1ccc(C(=O)NCc2ccco2)cc1Cl | 6%
91 | CCOC(=O)C1CCN(C(=O)c2cc(C(=O)OC)cc([N+](=O)[O-])c2)CC1 | 54% (active)
92 | CCc1c(C)c2ccc(OCc3ccccc3)c(C)c2oc1=O | 16%
93 | Cc1cc(Br)ccc1N1C(=O)c2ccc(-c3nc4ccccc4c(=O)o3)cc2C1=O | 59% (active)
